Glioma ERSR ind = ER stress response induction in glioma | U87-MG GRP78 promoter luciferase reporter, 16 h | Potency, µM, most hits filed as activators | 420,000 tested, 0.02% active | AID 602332; note: series mostly up to about 76 µM; nearly all actives have a fitted effect of over 35% in size
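ERSR induction read as luciferase luminescence (Bright-Glo, 10 min at room temperature) in stably transfected human U87-MG glioma cells exposed to compounds for 16 h, using GRP78 as sensor.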
12-LOX inh = ALOX12 (human) lipoxygenase inhibition; P18054; purified 12hLO, xylenol orange hydroperoxide absorbance; Potency, µM (series often up to 108 µM), actives largely listed as inhibitors; 580,000 tested, 1.1% active; AID 1671190
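Purified human 12hLO (150 nM final) in 25 mM Hepes, 0.01% Triton X-100, pH 7.0 was preincubated 15 min at room temperature with compound. Then 40 uM arachidonic acid was added, 30 min. Hydroperoxide was read by Fe-XO absorbance ratio 573/405 nm.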
Sfp inh = Sfp phosphopantetheinyl transferase inhibition; Q9F4F7; Biochemical Sfp PPTase activity, qHTS; Potency, µM, usual class: inhibitors; 310,000 tested, 3.5% active; AID 1490;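 note: the enzyme is Sfp with the accession as filed and its product quenches rhodamine fluorescence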
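Reaction rates are the 30-min fluorescence difference (ex 525, em 598 nm) in wells containing 15 nM Sfp, 5 uM rhodamine-CoA and 12.5 uM BHQ-2-YbbR at pH 7.6 with 10 mM MgCl2.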
G9a inh = G9a (human) methyltransferase inhibition | Potency, µM (doses to about 102 µM), hits mostly inhibitors | G9a H3K9 monomethylation, AlphaScreen, 2 h | 350,000 tested, 8.8% active; note: nearly all actives have a fitted effect of over 75% in size
Target sequence (Q96KQ7 913-1193 limits assumed): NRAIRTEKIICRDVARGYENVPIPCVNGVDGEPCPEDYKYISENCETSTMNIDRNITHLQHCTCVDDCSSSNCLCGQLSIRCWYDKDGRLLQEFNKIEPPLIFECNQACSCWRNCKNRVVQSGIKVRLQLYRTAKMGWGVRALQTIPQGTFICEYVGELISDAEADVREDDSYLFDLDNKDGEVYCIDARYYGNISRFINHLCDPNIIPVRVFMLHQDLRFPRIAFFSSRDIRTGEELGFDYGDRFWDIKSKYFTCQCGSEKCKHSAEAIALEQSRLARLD
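G9a (20 nM) was preincubated 15 min with compound, then reacted 2 h at room temperature with 500 nM biotin-H3K9 peptide and 20 µM SAM. Monomethyl-H3K9 detected by AlphaScreen using anti-H3K9me1 antibody.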
VDR inhibitor = inhibitors of human vitamin D receptor | VDR-SRC2-3 peptide fluorescence polarization, 2 h | Potency, µM, actives largely listed as inhibitors | 400,000 tested, 0.93% active | AID 504847
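FP read-out; VDR + SRC2-3 coactivator peptide; 23 nl compound by pintool; 2 h RT incubation; reagents held at 4 deg C, protected from light.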
Sfp PPTase conf = Sfp phosphopantetheinyl transferase inhibition, confirmation; shares compounds with Sfp inh; Sfp PPTase enzymatic assay, qHTS titration; Potency, µM (series often up to 114 µM), hits mostly inhibitors; 380 tested, 79% active; AID 2701
Target sequence (Q9F4F7 whole entry, looked up): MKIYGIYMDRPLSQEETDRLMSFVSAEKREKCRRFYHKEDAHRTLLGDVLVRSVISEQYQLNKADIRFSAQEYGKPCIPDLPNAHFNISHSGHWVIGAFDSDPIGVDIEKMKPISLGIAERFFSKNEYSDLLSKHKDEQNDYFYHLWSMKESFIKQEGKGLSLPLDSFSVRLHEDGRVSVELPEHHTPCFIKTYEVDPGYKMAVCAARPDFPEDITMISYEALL
Sfp gel assay = Inhibits B. subtilis Sfp phosphopantetheinylation. shares compounds with Sfp inh. purified Sfp, gel-based phosphopantetheinylation read-out. Potency, µM, usual class: inhibitors. 210 tested, 20% active. AID 2707;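 active = potency below 100 µM; inconclusive = dose-dependent response but potency above 100 µM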;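 note: potency is an IC50 for inhibitors of Sfp transfer activity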
VDR inh confirm = inhibits human vitamin D receptor, primary hit validation; VDR-coactivator inhibition assay, qHTS confirmation; AID 602199; Potency, µM, most hits filed as inhibitors; shares compounds with VDR inhibitor; 840 tested, 89% active
VDR FP fluor = VDR (human) coactivator binding inhibition, fluorescein polarization; shares compounds with VDR inhibitor; VDR-coactivator binding, fluorescein fluorescence polarization; Potency, µM (series often up to 57.1 µM), usual class: inhibitors; 840 tested, 48% active
VDR bla = VDR (human) inhibition, cell-based beta-lactamase validation; Potency, µM (highest dose often 46.1 µM), actives largely listed as inhibitors; 840 tested, 23% active; shares compounds with VDR inhibitor; VDR beta-lactamase reporter cells, FRET ratio; cells co-treated with VDR agonist LG190178; AID 602202
VDR viability = counter-screen for vitamin D receptor inhibitors: cytotoxicity | AID 602204 | Potency, µM (titrated, usually from 48.3 µM), hits mostly cytotoxic | 840 tested, 18% active | cytotoxicity counter-screen, cell viability, qHTS | shares compounds with VDR inhibitor; note: nearly all actives have a fitted effect of over 75% in size
Of the large screens only hits and unclear results are named; the others gave an inactive call (follow-up assays come after a bar, where shown). Many of the other results were omitted from the sample, so hits are more common in it than they were. Unless noted, calls come from the whole dose curve; as a rule, active = well fitted curve in the direction sought with a large enough effect; inconclusive = small, poorly fitted or top-dose-only effect, or another doubt; inactive = no such curve, though single readings can be large; an effect the other way counts as inactive or inconclusive.

CCc1c(C)sc(NC(=O)c2ccoc2C)c1C(N)=O	12-LOX inh 11µM, Sfp inh 11µM, G9a inh 7.1µM, VDR inhibitor 35µM | Sfp PPTase conf 8.3µM | VDR inh confirm 6.7 | VDR FP fluor inconclusive | VDR bla inactive | VDR viability inactive
CC(=O)Nc1ccc(NC(=O)Cn2c(C)cc3ccccc32)cc1	none (no result: Glioma ERSR ind, Sfp inh, G9a inh, VDR inhibitor)
COc1cc(NCc2ccc3nc(N)nc(N)c3c2C)cc(OC)c1OC	12-LOX inh inconclusive, Sfp inh 32µM, G9a inh 10µM, VDR inhibitor 25µM | Sfp PPTase conf 37µM
COC(=O)C(C)OC(=O)c1cc2ccccc2cc1OC (stereo not drawn)	none (no result: Glioma ERSR ind, Sfp inh, G9a inh, VDR inhibitor)
CC(=O)c1ccc(OCCCC(=O)Nc2ccc3c(C)cc(=O)oc3c2)cc1	none (no result: Glioma ERSR ind, Sfp inh, G9a inh, VDR inhibitor)
NC(=O)CN(CC1CCOC1)C1CC1 (stereo not drawn)	none (no result: Glioma ERSR ind, Sfp inh, G9a inh, VDR inhibitor)
CCc1nc(C#N)c(N2CCN(c3cccc(Cl)c3)CC2)o1	none (no result: Glioma ERSR ind, Sfp inh, G9a inh, VDR inhibitor)
COC(=O)Cc1ccc(NC(=S)N2CCCCC2C)cc1 (stereo not drawn)	none
COc1cccc(OC)c1OCCCCN1CCCC1	12-LOX inh inconclusive, G9a inh inconclusive
C[C@@H]1CN=C2N(CCNC(=O)CCC3CCCCC3)[C@H](Cc3ccc(O)cc3)CN21	12-LOX inh inconclusive, Sfp inh 16µM | Sfp PPTase conf inconclusive
Cc1ccc2c(c1)CCCN2C(=O)Nc1ccc2c(c1)OCO2	Sfp inh 3.2µM, G9a inh inconclusive, VDR inhibitor inconclusive | Sfp PPTase conf inconclusive | Sfp gel assay inactive
CC1(C)Oc2cc(N)c([N+](=O)[O-])cc2O1	12-LOX inh inconclusive, G9a inh inconclusive
O=C(NCc1ccco1)c1csc2c1CCCCC2	none | Sfp PPTase conf inconclusive | Sfp gel assay inactive
CO/N=C(\C(=O)N[C@@H]1C(=O)N2C(C(=O)[O-])=C(C[n+]3cccc4c3CCC4)CS[C@H]12)c1csc(N)n1	Sfp inh 56µM, VDR inhibitor 28µM (no result: 12-LOX inh) | Sfp PPTase conf 42µM | Sfp gel assay 56µM
Cc1ccc(C(=O)/C=C\C(=O)c2ccc(C)cc2)cc1	12-LOX inh inconclusive, Sfp inh 1.78µM, G9a inh 1.58µM, VDR inhibitor 79.4µM | VDR inh confirm 29.9 | VDR FP fluor inconclusive | VDR bla inconclusive | VDR viability inactive
NC(=O)c1ccc(CNC(=O)c2ccccc2Nc2ccccc2)cc1	none (no result: Glioma ERSR ind, Sfp inh, G9a inh, VDR inhibitor)
CCOC(=O)c1c(N)sc2c1CCN(Cc1ccccc1)C2	Sfp inh 10µM, G9a inh 10µM, VDR inhibitor 40µM | Sfp PPTase conf 21µM
Cc1ccc(-c2cnc(-c3ccncc3)o2)cc1	Sfp inh 56µM, G9a inh inconclusive | Sfp PPTase conf inactive | Sfp gel assay inactive
Cc1noc(C)c1C(=O)Nc1nc2ccc(F)cc2s1	none (no result: Sfp inh)
Cc1ccc(-n2ncc(C(=O)Nc3cc(Cl)ccc3C)c2C2CCNCC2)cc1C	none
CO/N=C(/C(=O)N[C@@H]1C(=O)N2C(C(=O)O)=C(CSC(=O)c3ccco3)CSC12)c1csc(N)n1 (stereo partly drawn)	Sfp inh 56µM, G9a inh inconclusive, VDR inhibitor inconclusive (no result: 12-LOX inh) | Sfp PPTase conf 47µM | Sfp gel assay 6.2µM
Clc1ccc(-c2nn3c(C4COc5ccccc5O4)nnc3s2)cc1 (stereo not drawn)	12-LOX inh inconclusive, Sfp inh 14µM, G9a inh 7.1µM, VDR inhibitor 79µM | Sfp PPTase conf 33µM
N=c1c2c3c(sc2ncn1Cc1ccco1)CCCCC3	Sfp inh 13µM | Sfp PPTase conf inactive | Sfp gel assay inactive
O=C(c1cccs1)N1CCC(N2CC(OCC3CC3)C23CCCCC3)CC1 (stereo not drawn)	none (no result: Glioma ERSR ind, Sfp inh, G9a inh, VDR inhibitor)
CCN(Cc1ccccc1)C(=O)CC1C(=O)NCCN1CCc1ccccc1 (stereo not drawn)	none (no result: Glioma ERSR ind, Sfp inh, G9a inh, VDR inhibitor)
Cc1cccc(C)c1NC(=O)c1ccc(-c2cc(F)ccc2F)o1	none (no result: Sfp inh, G9a inh, VDR inhibitor)
O=C(/C=C/c1ccc(Br)o1)NCc1ccccc1	Sfp inh 6.3µM, VDR inhibitor 89µM (no result: G9a inh) | Sfp PPTase conf 17µM | Sfp gel assay inactive
S=C(NNc1ccnc2cc(Cl)ccc12)Nc1ccccc1Cl	12-LOX inh inconclusive, Sfp inh inconclusive, G9a inh 11.2µM, VDR inhibitor inconclusive | VDR inh confirm 12.6 | VDR FP fluor 10µM | VDR bla inconclusive | VDR viability inconclusive
c1ccc(Cc2nn3c(COc4ccccc4)nnc3s2)cc1	12-LOX inh inconclusive, Sfp inh 14.1µM, G9a inh 5.01µM, VDR inhibitor 79.4µM | Sfp PPTase conf 18.7µM | VDR inh confirm 23.8 | VDR FP fluor inconclusive | VDR bla inactive | VDR viability inactive
CCOC(=O)COc1ccccc1/C=C\[N+](=O)[O-]	Sfp inh 14.1µM, G9a inh 3.55µM, VDR inhibitor 11.2µM (no result: 12-LOX inh) | VDR inh confirm 3.36 | VDR FP fluor inconclusive | VDR bla 4.61µM | VDR viability 8.2µM
O=C(CCc1ccsc1)NCC1CCCC1	none (no result: Glioma ERSR ind, Sfp inh, G9a inh, VDR inhibitor)
Cc1noc(CSc2ccc(C(=O)N3CCc4ccccc43)cc2)n1	none (no result: Glioma ERSR ind, Sfp inh, G9a inh, VDR inhibitor)
CCc1c(C)nc2c(C#N)c[nH]n2c1=O	none
CC(C)[C@H](NC(=O)OC(C)(C)C)c1nnc(S(=O)(=O)Cc2c(F)cccc2Cl)o1	Sfp inh 14µM, G9a inh inconclusive, VDR inhibitor inconclusive | Sfp PPTase conf 30µM | Sfp gel assay inconclusive
N#Cc1ncc(C(F)(F)F)cc1Sc1ccccc1N	none
COc1cccc(NC(=O)Nc2cccs2)c1	Sfp inh 11µM, G9a inh 10µM | Sfp PPTase conf 30µM | Sfp gel assay inactive
CCOC(=O)/C(=C\c1cccc(O)c1)c1nc2sc(C)c(C)c2c(=O)[nH]1	12-LOX inh inconclusive, Sfp inh 7.08µM, G9a inh 3.16µM, VDR inhibitor 44.7µM | VDR inh confirm 3.36 | VDR FP fluor inconclusive | VDR bla 20.6µM | VDR viability inconclusive

Screening data deposited in PubChem BioAssay by National Center for Advancing Translational Sciences (NCATS).
